Here are results for seven compounds from PubChem BioAssay AID1259240 (Keith Lab, Institute of Cancer Science, University of …, 2017).

Unmarked numbers belong to inactive results. Active and inactive are the calls of the source. Rule as the data show it: active = fold change mostly below about -2 (no sharp cut-off); inactive = mostly above about -1.8.

A short description of the experiment: modulation of TERT promoter-driven luciferase – cell-based, luciferase reporter, human, primary screen (AID 1259240). The conditions noted are these: A2780 TERT promoter luciferase reporter, 16 h; at 20 µM, fold versus average of vehicle-only wells. Background: Reporter assays use an easily measured gene product as a stand-in for the process of interest.
Turning to `CCSC1=NSC2=NC(=O)/C(=C\c3coc4ccccc4c3=O)C(=N)N12`, the fold change is 1.16.
Same read-out and setting: as for `Cn1c(=O)oc2cc(S(=O)(=O)N3CCC(C(=O)Nc4nccs4)CC3)ccc21`, the figure is 1.31; as for `CCOC(=O)C1=C(CS(=O)(=O)c2ccc(F)cc2)NC(=O)NC1c1cc(OC)ccc1OC` (configuration not stated), 1.65.
As to `O=c1[nH]c(-c2ccc3nsnc3c2)nc2ccccc12`, the outcome was inactive.
Turning to `COCCN1C(=O)C(=O)/C(=C(\O)c2ccc(OC)cc2)C12C(=O)N(C)c1ccccc12` (configuration not stated), the fold change is -1.95.
Same read-out and setting: as for `Cc1ccc(C)c(Nc2nc3ccccc3n3nnnc23)c1`, the figure is 1.43; as for `O=C1c2cccnc2C(=O)N1Cc1ccccc1`, 1.84.
